# Epigenetic derep: Quantitative High-Throughput Screen for Regulators of Epigenetic Control | AID 1865, 2009 | Potency, µM (top dose mostly 53.9 µM), for the others: at the highest dose GFP activation, actives largely listed as activators | hit rate 0.2% among 280,000 | murine LDR cells, GFP reporter derepression, 30 h; also: potency is read from the fitted curve at half-maximal effect; % of control where 0% means no effect; nearly all actives have a fitted effect of over 60% in size
#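 Reporter derepression read as number of fluorescent GFP-positive objects, 20-120 um in size, counted by laser-scanning cytometer. Mouse LDR line with an epigenetically silenced CMV-GFP locus; compound incubation 30 h, 37 C.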
# NPSR antag: qHTS Assay for Antagonists of the Neuropeptide S Receptor: cAMP Signal Transduction | CHO-NPSR cells, cAMP TR-FRET, antagonist mode | Potency, µM (top dose mostly 38.3 µM), for inactives: top-dose activity change, negative = inhibition, hits mostly inhibitors | hit rate 1% among 220,000 | AID 1461, 2008; also: potency is read from the fitted curve at half-maximal effect; % is scaled to controls: 0 for no effect and ±100 for the full control effect; nearly all actives have a fitted effect of over 50% in size
# Sfp PPTase inh: qHTS Assay for Inhibitors of Bacillus subtilis Sfp phosphopantetheinyl transferase (PPTase). hit rate 3.5% among 310,000. 4'-phosphopantetheinyl transferase ffp (Bacillus subtilis), Q9F4F7. Potency, µM, without a hit: largest response in the series, negative = inhibition, usual class: inhibitors. Biochemical Sfp PPTase activity, qHTS;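 also: the enzyme is Sfp with the accession as filed and its product quenches rhodamine fluorescence; potency is read from the fitted curve at half-maximal effect; 0% = enzyme reaction without inhibitor and -100% = no enzyme wells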
#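 Reaction rates are the 30-min fluorescence difference (ex 525, em 598 nm) in wells containing 15 nM Sfp, 5 uM rhodamine-CoA and 12.5 uM BHQ-2-YbbR at pH 7.6 with 10 mM MgCl2.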
# JMJD2E inh: qHTS Assay for Inhibitors of Human Jumonji Domain Containing 2E (JMJD2E); hit rate 1.6% among 230,000; JMJD2E catalytic domain, FDH-coupled NADH fluorescence (FDH is formaldehyde dehydrogenase); Lysine-specific demethylase 4E (Homo sapiens), B2RXH2; Potency, µM (series often up to 57.1 µM), for the others: at the highest dose activity change, negative = inhibition, actives largely listed as inhibitors; active = well fitted inhibition curve with a large enough effect, not every such curve was filed as active; inconclusive = small, poorly fitted or top-dose-only effect, or another doubt; inactive = no such curve, though single readings can be large or run the other way;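 also: potency is read from the fitted curve at half-maximal effect; 0% = wells with enzyme and -100% = buffer wells without enzyme; nearly all actives have a fitted effect of over 50% in size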
# Target sequence (B2RXH2 1-337 limits assumed): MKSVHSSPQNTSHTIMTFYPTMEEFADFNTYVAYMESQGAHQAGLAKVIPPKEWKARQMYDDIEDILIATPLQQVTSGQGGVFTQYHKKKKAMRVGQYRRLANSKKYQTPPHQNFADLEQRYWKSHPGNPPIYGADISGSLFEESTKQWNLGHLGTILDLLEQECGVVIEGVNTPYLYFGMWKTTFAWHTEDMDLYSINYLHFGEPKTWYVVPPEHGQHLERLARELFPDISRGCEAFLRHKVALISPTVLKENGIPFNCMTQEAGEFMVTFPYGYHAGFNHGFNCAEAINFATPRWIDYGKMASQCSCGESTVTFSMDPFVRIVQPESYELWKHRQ
# GCN5L2 inh-1: qHTS Assay for Inhibitors of GCN5L2; GCN5L2 HAT assay, ThioGlo1 CoA-SH fluorescence; AID 504327, 2011; hit rate 0.21% among 390,000; Potency, µM (highest dose often 58.9 µM), for inactives: top-dose activity change, negative = inhibition, actives largely listed as inhibitors; Histone acetyltransferase KAT2A (Homo sapiens), Q92830; also: potency is read from the fitted curve at half-maximal effect; % is scaled to controls: 0 for no effect and ±100 for the full control effect
#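 Fluorescence readout, Ex340nm/Em540nm: ThioGlo1 (50uM final) reacts with free CoA thiol released as 20nM GCN5L2 acetylates H3(1-25) peptide (75uM) using acetyl-CoA (70uM). Compound and enzyme sat 15 min beforehand; 20 min room-temperature reaction.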
# IMPase Li cell: qHTS Assay for Identifying the Cell-Membrane Permeable IMPase Inhibitors: Potentiation with Lithium | CHO-M1 cells, IP1 TR-FRET (IP-One), carbachol + lithium | Potency, µM (series often up to 59.4 µM), for the others: top-dose activity, negative = IMPase inhibition, most hits filed as inhibitors | hit rate 0.35% among 210,000 | AID 1457, 2008;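 also: IP1 builds up when IMPase is blocked and the TR-FRET signal falls; potency is read from the fitted curve at half-maximal effect; plate controls were basal vehicle for no effect and high inhibitor control for full effect; nearly all actives have a fitted effect of over 50% in size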
#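 CHO-M1, 2000 cells/well, 16–30 h culture; cpd + low Li+, 30 min 37C; lysis with d2-IP1/Eu-anti-IP1 Ab, 10 min RT; TR-FRET 665/620 ratio and 620 channel; AC50 via Hill.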
# Sfp inh conf: Confirmation qHTS Assay for Inhibitors of Bacillus subtilis Sfp phosphopantetheinyl transferase (PPTase) | shares compounds with Sfp PPTase inh | AID 2701, 2010 | hit rate 79% among 380 | Potency, µM (titrated, usually from 114 µM), for inactives: at the top dose activity change, negative = inhibition, hits mostly inhibitors | Sfp PPTase enzymatic assay, qHTS titration;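 also: potency is read from the fitted curve at half-maximal effect; plate controls were uninhibited Sfp reaction for no effect and no enzyme control for full effect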
# Target sequence (Q9F4F7 whole entry, looked up): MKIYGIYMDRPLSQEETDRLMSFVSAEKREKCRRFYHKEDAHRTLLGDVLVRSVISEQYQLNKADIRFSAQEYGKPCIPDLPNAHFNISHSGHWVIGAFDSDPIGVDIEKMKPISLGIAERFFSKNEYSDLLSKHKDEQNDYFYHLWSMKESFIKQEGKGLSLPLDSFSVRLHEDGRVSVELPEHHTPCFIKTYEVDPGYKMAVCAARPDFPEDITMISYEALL
# Sfp gel assay: Gel-Based Assay for Inhibitors of Bacillus subtilis Sfp phosphopantetheinyl transferase (PPTase). hit rate 20% among 210. shares compounds with Sfp PPTase inh. Potency, µM, actives largely listed as inhibitors. purified Sfp, gel-based phosphopantetheinylation read-out;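 active = potency below 100 µM; inconclusive = dose-dependent response but potency above 100 µM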;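 also: band intensities scaled against SCH202676 control wells before curve fitting; potency is an IC50 for inhibitors of Sfp transfer activity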
# Parental c127i: Parental Cell Counter Screen Assay for Epigenetic Modulators: Hit Validation; mouse c127i parental cells, fluorescent cell count, 30 h; Potency, µM, inactives show at the top dose fluorescent cell count, most hits filed as activators; hit rate 20% among 60; shares compounds with Epigenetic derep
# HCC4017 tox: HCC4017 Cell Viability Secondary Assay for qHTS Assay for Epigenetic Modulators. shares compounds with Epigenetic derep. HCC4017 NSCLC viability, CellTiter-Glo ATP luminescence, 72 h. Potency, µM (titrated, usually from 46.1 µM), for the others: top-dose activity change, negative = cytotoxicity, actives largely listed as cytotoxic. hit rate 30% among 45
# H358 tox: H358 Cell Viability Secondary Assay for qHTS Assay for Epigenetic Modulators: Round 2; hit rate 30% among 45; AID 493074, 2011; H358 NSCLC viability, ATP luminescence, 72 h; shares compounds with Epigenetic derep; Potency, µM (highest dose often 46.1 µM), for the others: at the highest dose activity change, negative = viability loss, usual class: cytotoxic
# GCN5L2 inh-2: qHTS Assay for Inhibitors of GCN5L2: Hit confirmation. hit rate 70% among 140. GCN5L2 HAT, ThioGlo1 CoA fluorescence, 20 min. shares compounds with GCN5L2 inh-1. Potency, µM, hits mostly inhibitors
# * = called active by the depositor; i = inactive; ? = inconclusive; . = no result given; ! = not active in a repeat; [ ] = dose if it differs, or a comment. Sampled rows, rich in hits. Any-hit rate of the full collection: about 3.6%. Unless noted, calls follow the shape of the dose curve; as a rule, active = well fitted curve in the direction sought with a large enough effect; inconclusive = small, poorly fitted or top-dose-only effect, or another doubt; inactive = no such curve, though single readings can be large; an effect the other way counts as inactive or inconclusive.
SMILES,Epigenetic derep,NPSR antag,Sfp PPTase inh,JMJD2E inh,GCN5L2 inh-1,IMPase Li cell,Sfp inh conf,Sfp gel assay,others
CC1=C(C(=O)O)N2C(=O)[C@@H](NC(=O)[C@@H](N)c3ccc(O)cc3)[C@@H]2SC1,0%[16.9 µM],.,32µM*,-2%[25.5 µM],-13%[21.4 µM],3%,-2%[53.7 µM],?,
CCC1CCc2c(sc(NC(=O)c3cnccn3)c2C(N)=O)C1 (centres undefined),.,.,10µM*,.,-7%,.,8.3µM*,.,
CC(=O)c1ccc(Nc2nc(-c3cccnc3)cs2)cc1,.,.,1%,.,-11%,.,.,.,
O=C(O)/C=C/c1ccccc1,.,.,28%,.,-11%,.,.,.,
Cc1ccccc1-n1nc(-c2ccc(N)cc2)cc1N,3%,-3%[46.1 µM],14µM*,-18%,-17%,4%,2%,i,
COc1ccc2c(C)nc(Nc3nc(-c4ccccc4)cc(=O)[nH]3)nc2c1,3.5µM*,-42%,11%,13%,-1%,.,.,.,Parental c127i=6%;HCC4017 tox=8.9µM*;H358 tox=4.4µM*
CCOC(=O)c1cc(=O)n2nc(-c3ccccc3F)nc2s1,0%,?,14µM*,-2%,-1%,32%[38.3 µM],59µM*,.,
COC(=O)CCC(=O)OC1(C)C(=O)C=C2C=C(C3CC3)N(CCc3c[nH]c4ccccc34)C=C2C1=O (centres undefined),9%,11%,-2%,?,-1%,10%,.,.,
CC(=C\c1ccccc1)/C=C1/SC(=S)N(C(C(=O)O)C(C)C)C1=O (centres undefined),1%,-30%,-6%,-15%,?,-1%,.,.,
COC(=O)c1ccccc1C[C@]1(C(=O)OC)C=C[C@H](C)[C@@H](c2ccccc2)N1C(=O)C(F)(F)F,-1%,.,-19%,-3%,.,10%,.,.,
CCN(CC)CCCn1c(-c2ccccc2)nc2c(NCCOC)nc(C)nc21,0%,.,27%,?,.,8%,.,.,
Nc1cccnc1Sc1cccc(Cl)c1,5%,9%[46.1 µM],3.2µM*,?,-6%,7%[38.3 µM],19µM*,.,
CCCCCc1ccc(C)cc1O,.,.,29%,.,-7%,.,.,.,
O=C(O)C(Cc1c[nH]c2ccccc12)NS(=O)(=O)c1ccccc1 (centres undefined),-2%,17%,9%,17%,0%,-8%,.,.,
CC1=NN(c2nc3ccccc3[nH]2)C(=O)C1Cc1ccccc1 (centres undefined),?,44%,21%,?,-2%,.,.,.,Parental c127i=7%;HCC4017 tox=4.4µM*;H358 tox=7.9µM*
c1ccc(CCc2nn3c(Cn4cnc5ccccc54)nnc3s2)cc1,-12%,-20%[46.1 µM],10µM*,-4%,-11%,14%,13µM*,.,
CCCCCC(O)/C=C/C=C\CCCCCCCC(=O)O (centres undefined),-1%,.,4%,15%,.,15%,.,.,
CC(=O)O[C@H]1C(=O)[C@@]2(C)[C@H]([C@H](OC(=O)c3ccccc3)[C@]3(O)C[C@H](OC(=O)[C@H](O)C(NC(=O)c4ccccc4)c4ccccc4)C(C)=C1C3(C)C)[C@]1(OC(C)=O)CO[C@@H]1C[C@@H]2O (some centres undefined),-3%,-36%,10µM*,-22%,-13%,.,30µM*,i,
Nc1nc2c(s1)CCc1c-2cnn1-c1ccccc1,?,?,2.5µM*,?,-29%,68%[38.3 µM],7.4µM*,.,
CC1=C(c2ccc(F)cc2)S(=O)(=O)N=C1N1CCC(C(=O)NCCc2ccco2)CC1,0%,.,.,.,-2%,.,.,.,
Cc1cnc(=O)[nH]c1SCC(=O)c1ccc(F)cc1,.,.,14µM*,.,-23%,.,8.3µM*,.,
Nc1nc(NCC2CCC(CNS(=O)(=O)c3cccc4ccccc34)CC2)nc2ccccc12 (centres undefined),0%,.,28µM*,.,0%,19%,47µM*,56µM*,
CC(C)(C)c1ccc(C(=O)Nc2ccc(Cl)cc2)cc1,-4%,-1%,-6%,4%,-1%,?,.,.,
COc1ccc(CN2C(=O)c3cccnc3C2Nc2ccc(C)cc2)cc1 (centres undefined),-1%,-9%[46.1 µM],-5%,?,0%,19%[38.3 µM],.,.,
CCCOC(=O)NCCCN(C)C,.,.,17%,.,-17%,.,.,.,
SMILES,Epigenetic derep,NPSR antag,Sfp PPTase inh,JMJD2E inh,GCN5L2 inh-1,IMPase Li cell,Sfp inh conf,Sfp gel assay,others
CC1(C)CC(=O)C(C(c2cccc([N+](=O)[O-])c2)C2C(=O)CC(C)(C)CC2=O)C(=O)C1,0%,17%,-9%,3%,-6%,1%,.,.,
Oc1ccc(NCc2cccc(OCc3ccc(F)cc3)c2)cc1,?,13%,16µM*,-2%,-27%,23%,53µM*,?,
CC(C)(O)C#Cc1ccc(C(=O)N2CCCC(CNS(=O)(=O)c3cccs3)C2)o1 (centres undefined),.,.,40µM*,.,-12%,.,59µM*,.,
O=C(/C=C/c1ccccc1)Nc1cccc(S(=O)(=O)Nc2ccccc2F)c1,0%,-24%,4µM*,-16%,?,20%,3.7µM*,.,GCN5L2 inh-2=?
c1ccc(CCc2nn3c(Cn4nnc5ccccc54)nnc3s2)cc1,0%,-12%[46.1 µM],13µM*,-14%,-16%,7%[38.3 µM],42µM*,.,
c1ccc(-c2ccc(-c3nc(-c4ccccn4)no3)cc2)cc1,-2%,-16%[46.1 µM],40µM*,?,4%,50%[38.3 µM],53µM*,i,

# Bioassay records: PubChem BioAssay, National Center for Advancing Translational Sciences (NCATS)
